Compounds without any hit were thinned out: in the full panel of roughly 83,000, 20% have a hit.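 In brief: 96-well plates, 48 h treatment, single concentration, percent growth endpoint.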 A number with no mark means an inactive call. Rule for the calls: active = growth percent below 10; inactive = the rest.
test system: OVCAR-5 ovarian; test: NCI-60 one-dose screen, 48 h (100 = growth as untreated, 0 = no growth, -100 = all killed); settings: 10 µM unless noted

SMILES	growth
N=c1sc(Cc2ccc(Cl)cc2)cn1CC(=O)c1ccc(F)cc1	71%
CCCCn1c(=O)c2c(nc3n2CCCN3CCc2ccc(OCC(=O)NCCN(CC)CC)cc2)n(CCCC)c1=O	94%
COc1ccc(NC(=O)c2nc(-c3cc(OC)c(OC)c(OC)c3)n(-c3cccc4ccccc34)n2)cc1OC	56.1%
O=C1CCc2c(sc3[nH]c(=S)n(-c4ccc(OC(F)(F)F)cc4)c(=O)c23)C1	55.7%
C[C@@]1(CCC#N)[C@H]2CC[C@@H]3[C@H]4[C@H](C(=O)/C=C/c5cccnc5)CC[C@]4(C#N)CC[C@@]3(C)[C@]2(C)CC[C@H]1C(=O)/C=C/c1cccnc1	136%
Cc1c(C)c2c(c(C)c1OCC(=O)O)CC[C@@](C)(CCC[C@@H](C)CCC[C@@H](C)CCCC(C)C)O2	25.5% [50 µM]
O=C(NCCCNc1cc(-c2cn(-c3ccccc3)nc2-c2cccc(O)c2)ccn1)c1ccc(F)cc1	58%
Cn1c(-c2c(N)n(Cc3ccc(C(F)(F)F)cc3)c3nc(C#N)c(C#N)nc23)nc2ccccc21	30%
Nc1nc(N)c2c(n1)NC(c1ccccc1)C1CCc3ccccc3C1=N2 (configuration not stated)	112%
COc1ccc2[nH]c(O)c(/C=c3/cc4c(c(-c5cc(OC)c(OC)c(OC)c5)n3)=Nc3ccccc3-4)c2c1	116%
CCOC(=O)c1c2ncccc2n2c(=O)n(-c3ccccc3C)nnc12	101%
COc1cccc(C(=O)NCCCNc2cc(-c3cn(-c4ccccc4)nc3-c3cccc(OC)c3)ccn2)c1	82.1%
